# ± gives the standard deviation of the averaged measurements. Over roughly 25,000 sequences, “ln(normalized median fluorescence intensity)” has its median near 8.6; the highest 2% begin near 10. The full list was thinned out, with the highest values kept by preference.
# System: PfAP2-EXP AP2 domain (GST-tagged)
# Experiment: gcPBM binding intensity (ln(normalized median fluorescence intensity)); higher = stronger DNA binding
# Method in brief: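 For binding intensity, the highest Masliner-normalised natural-log median intensity across replicate spots of either probe orientation was taken. Protein bound to the array was stained with Alexa488 anti-GST antibody and scanned at 488 nm. The protein, GST-tagged P. falciparum DNA-binding domains from E. coli at about 25 μg on average, had been applied for 1 h to an Agilent 4 × 180k array of primer-extended double-stranded 36-bp intergenic genomic probes and negative controls.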
row,Sequence,gcPBM binding intensity (ln)
1,TTTTAAACAGGACACACACACATATAGATTTATATA [CACACA_site6560],8.69 ± 0.4
2,ATGAATATAATAAAGAAACACACGTATACATAATGA [CACACA_site1355],8.8 ± 0.54
3,ATTAGCTACAAACAAAGGCTACCTATAGCAAGAGGG [GTGCAC_negctrl_site33],8.84 ± 0.39
4,AACATATTTATGATGTGTACCTACATAATAGAATTT [XGTACX_site141],8.38 ± 0.32
5,TATCTGTAAATGGACACACACATATATATATATATA [CACACA_site5926],10.2 ± 0.2
6,ATTTAAAAAAGAAAGGTGCATTTCAATAATGTAAAA [GTGCAC_site9585],8.62 ± 0.15
7,AGTATATAAAATACTGTATCGATGGGGGAGGGCGCA [CACACA_negctrl_site1612],9.97 ± 0.23
8,TATAAAGCAACTGAAACACACAAATTTTTTTTTTTT [CACACA_site3218],8.04 ± 0.46
9,GACCATGTTAACAAAGCATGCATCTCTATATGTTTA [TGCATGCA_site358],8.87 ± 0.49
10,ATATAAATAATATAAATACACACTAAAAAAAATATA [CACACA_site542],8.72 ± 0.51
11,ATTTTTTTTGTAAAAGTGCATATATATATATATATA,10.4 ± 0.35
12,AGGATAATATACAAAAGTACATAAAACTAAAAAAAC [XGTACX_site605],9.01 ± 0.24
13,TATATATATATATAATGTACATAATAATAATACATC [XGTACX_site5587],9.84 ± 0.26
14,CTGTATTCATAATTCACACAAATGGTTTATATGAAT [CACACA_site4315],8.5 ± 0.31
15,TATATATAAATATATGTGCACTTTTTATATTTATAT,9.06 ± 0.099
16,GGATTTATTATATATACACACATACAGATATATATA [CACACA_site5222],8.48 ± 0.3
17,TATACCTATAGACACACACACATAAATAGATATATA [CACACA_site6748],8.83 ± 0.51
18,CAAGTAGATATTATACGTACATATATATATATATAT [XGTACX_site8349],10.2 ± 0.32
19,TACAGACATACATACACACATACATATATATATATA [CACACA_site1940],10.1 ± 0.11
20,AAAAAAAAAAAAAAAAGGGGGGGAGGGATTGAAAAA [CACACA_negctrl_site193],10.22 ± 0.042
21,TAATATTATATTATATGTACATAACAAATTATATTT [XGTACX_site4296],8.6 ± 0.21
22,TTTTTATTTTTAAAGGCACACACATTTTTATTTTTA [CACACA_site8624],8.41 ± 0.31
23,ATAATATCTTTATGTGTGCACATATATATATATATA,10.1 ± 0.38
24,ATAACAAAATAATAATGTACGTATAAATATAATTTA [XGTACX_site6049],8.57 ± 0.4

row,Sequence,gcPBM binding intensity (ln)
1,CATATAAAAAGACACACACACACATATATATATATA [CACACA_site940],10.3 ± 0.18
2,ATATTCAATATATTATGTACACATATATGAGGATAT [XGTACX_site7019],8.65 ± 0.41
3,TACTATTTAAAATATGAACACACATTATTTGTTTTA [CACACA_site8870],8.13 ± 0.3
4,TATATGCAAAATGTCACACATGTGATAAATACATAT [CACACA_site4302],8.72 ± 0.36
5,CTTTTAAATTATTTTTGTACATAATTATATATATAT [XGTACX_site4128],9.4 ± 0.32
6,ATATAAACACTGAATGCATGCACATATATATATATA [TGCATGCA_site940],10.45 ± 0.049
7,AAAATATTTCATATATGTACTTAAAAAAAAAAAAAA [XGTACX_site5399],8.27 ± 0.38
8,ACACATAATATGTGTAGTACTTTTTCTTTAACATTA [XGTACX_site1436],8.64 ± 0.36
9,TTTTAATTTAAAAATTAATTTATATATATATATATA [TGCATGCA_negctrl_site447],10.3 ± 1
10,CCAAATTTATAAAGAACACACACATATATATATATA [CACACA_site7900],9.99 ± 0.4
11,TATTGTATCCTTAATGCATGCACCAAATAAAAAAAG [TGCATGCA_site541],10.21 ± 0.064
12,ACATATTTTATTTTTTGTACACATATATTATTTTTT [XGTACX_site6528],8.99 ± 0.42
13,ATATATTTATTATTAGGTACACATATATATATATAT [XGTACX_site5045],10.2 ± 0.54
14,ATAACATTCAAAAAATGTACAAACATATGAATAAAT [XGTACX_site7013],8.62 ± 0.47
15,ATAAGTAATATAATATGTACATATATATATATATAT [XGTACX_site3818],10.2 ± 0.37
16,ATATAAAAAAAATTTAGTACATATATATATATATAT [XGTACX_site8635],10.2 ± 0.48
17,TAAATATATATAACATGTACATAAAATATATATATA [XGTACX_site4431],9.53 ± 0.13
18,AATAAAAAAAAAATAAATTTAATAATAATAATAAAA [CACACA_negctrl_site569],8.23 ± 0.33
19,TATACAGATGGACACACACACATATATATATATATA [CACACA_site5272],10.2 ± 0.3
20,TCGAACATTAACATAACACACATATATATATATATA [CACACA_site2900],10.2 ± 0.32
21,TATATATATTATATATGTACATATTATATATATATA [XGTACX_site7300],9.46 ± 0.17
22,TATGTACAAATATGTACACACACACCGATATATATA [CACACA_site4487],8.76 ± 0.18
23,TAAAGAGTTACCATTTGTACTTACGCACACATAAAA [XGTACX_site3145],8.45 ± 0.37
24,TTATATTAAACAAACACACACATATATATATATATA [CACACA_site2382],10.1 ± 0.47

row,Sequence,gcPBM binding intensity (ln)
1,ATACAATGATATATACATATATATATATATATATAT [TGCATGCA_negctrl_site359],10.2 ± 0.49
2,ATGTATGTATATACTTGTACATATTCATATTAGTAT [XGTACX_site1118],8.45 ± 0.35
3,TGAACAGACGAGCACACACACACATATATATATATA [CACACA_site1019],10.2 ± 0.26
4,AATCTTCTTAATTGTAGTACACAATTTATAAACAAA [XGTACX_site8706],8.61 ± 0.3
5,TATATCTGTATCATTACACACATGTATACTTATTTG [CACACA_site6134],8.74 ± 0.43
6,TTATTAAATGAAAAATGTACATATAAATGATTATAT [XGTACX_site2788],8.51 ± 0.25
7,GGATTCAAAAAAAAAAATAAAAGTAAATAATAAATA [TGCATGCA_negctrl_site348],8.27 ± 0.42
8,TGTGCTATATTCATATGTACATATAATTATTATATA [XGTACX_site3549],8.86 ± 0.028
9,GGAATATTAAAAAAATGTACAAAAAATAATATCCAT [XGTACX_site2596],8.97 ± 0.36
10,AATATATACATACATACATGCATACATATATATAAC [TGCATGCA_site371],8.73 ± 0.23
11,GAAATGTGATAATATACACACACGCATATATATATA [CACACA_site4332],9.86 ± 0.3
12,AATTTTAATTATATCACACATAATATATACCAAAAA [CACACA_site6011],8.51 ± 0.38
13,TATATATATATATGATGTACACATTTTATTATTTGT [XGTACX_site1147],9.94 ± 0.31
14,TCATAAATTAAACAAACACACACGTTCTTTTATTTA [CACACA_site713],8.38 ± 0.33
15,TATATATATATATATACACACACACTAATAAAAAAA [CACACA_site8426],10.2 ± 0.21
16,ACAAGAACAGAACGTACACACACATATATATATATA [CACACA_site9143],9.97 ± 0.39
17,TCTTTTAAACAGTACACACACACATCTATATTTATA [CACACA_site6559],8.755 ± 0.078
18,AGTATAGATGTATACACACACCAAACGTTAAAAAAA [CACACA_site7443],8.71 ± 0.53
19,AAATTGTGTTCATCAGCACACACAACATCATGTAAT [CACACA_site8556],8.51 ± 0.41
20,TTTTTTGCTAAAAAGAGTACTAATAAAAAATTTATT [XGTACX_site5235],8.34 ± 0.34
21,CCAACATATATTATCACACACATATATATATATATA [CACACA_site2016],10.2 ± 0.22
22,AAAAAAAAAAAAAACACACACATATAATATATTTAA [CACACA_site1337],8.35 ± 0.38
23,TATTTTTATTTTTAAACCATATATATATATATATAT [CACACA_negctrl_site1560],10.3 ± 0.23
24,TAAATATAAACACAAACACACACATATATATATATA [CACACA_site7978],10.1 ± 0.42

row,Sequence,gcPBM binding intensity (ln)
1,AATACACAAATATATTGTACATATATATATATATAT [XGTACX_site2440],9.85 ± 0.34
2,CAAACAATTAAACAAACACACATATACAAGTATATA [CACACA_site8639],8.38 ± 0.36
3,TGTGTATATTATATGTGTACATATCAATGTTTATAT [XGTACX_site1885],8.61 ± 0.26
4,TTATTTATTTATTGTTGTACACAAAATGATTCTTAA [XGTACX_site6480],8.7 ± 0.2
5,TTTTATGTTCTTAATGCACACTTATAAGTATCTTAT [CACACA_site4895],9.07 ± 0.21
6,TATAAACCGACGAAAACACACATATGTAAATATATA [CACACA_site491],8.94 ± 0.59
7,ATTTTTTTGTTAATTTGTACATAAAATTTTATTTTA [XGTACX_site7007],8.72 ± 0.42
8,ATATATTTTTTAAATTTAAAAATTATAAAATTTATA [TGCATGCA_negctrl_site36],8.16 ± 0.45
9,ATATAATAATAAGGCACACAAATTAAAATATAAAAA [CACACA_site3710],8.79 ± 0.35
10,AAAAAAAAAAAAATGTAATTTTTTAATTATTTATAT [GTGCAC_negctrl_site436],7.96 ± 0.43
11,TTTTTTTTTTTTTTTTATTTATATATATATATATAT [CACACA_negctrl_site582],9.98 ± 0.23
12,TAAAGTTTTTTTTTAACACACACATAATAAAATAAA [CACACA_site8042],8.46 ± 0.51
13,TGTATAAATATAATCACACATATATATATATATATA [CACACA_site4365],10.3 ± 0.73
14,TACAATATAAAATACACACGCACACCGAAAAAAAAA [CACACA_site5865],8.53 ± 0.4
15,ATATATATAATAAGTGGTACAAGTTATTCATTAAAT [XGTACX_site7063],8.64 ± 0.3
16,TTTTTTTTTGGGGGTGCATGCAAGACATATATTTAA [TGCATGCA_site228],10.43 ± 0.028
17,GTTTCCTTAATATTCACACACATATATATAATATAT [CACACA_site1856],8.95 ± 0.33
18,AAAAATATAATATAATGTACACAAAAAAAAAAAATC [XGTACX_site1427],8.73 ± 0.49
19,CTAAACCTTTTGAGCACACATATATATATATATATA [CACACA_site1782],10.4 ± 0.16
20,GAATCACTAATTTTTTTACACACCACAATTTAATTT [CACACA_site8311],8.94 ± 0.47
21,ATATACAGAAAAAATTAAAATAAATATGCAAAACAA [CACACA_negctrl_site704],8.86 ± 0.32
22,ATGGGACATATATATACACACATATATATATATATA [CACACA_site1202],10 ± 0.21
23,AAAAAAAAAAAAAAAAAAAAAAAAATATATATATAT [CACACA_negctrl_site436],10 ± 0.31
24,GGATAATATATTAGAACACACATATAGATGTAAAAA [CACACA_site6229],8.57 ± 0.54
